Experimental data taken from PubChem BioAssay (NCI).
Compounds without any hit were thinned out: in the full panel of roughly 79,000, 15% have a hit. No stated cut-off is given here; in the data, active means growth inhibition above about 70%; inactive means the rest.

Experiments:
[1] = NCI Yeast Anticancer Drug Screen. Data for the rad50 strain (AID 155);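 further: 0% = growth of vehicle-only cultures of the same strain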; conditions: S. cerevisiae rad50 strain growth inhibition; at 50.0 µM; stronger effect = higher value
Procedure, shortened: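 Yeast carrying a defined DNA repair defect were exposed to test compounds, and growth was compared with vehicle-treated controls to give percent inhibition.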

[2] = NCI Yeast Anticancer Drug Screen. Data for the mec2-1 strain (AID 157); conditions: S. cerevisiae mec2-1 strain, at 50.0 µM, stronger effect = higher value
Procedure, shortened: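 Using mec2-1 yeast: add compound, measure growth, express inhibition versus vehicle-treated cultures.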

[3] = NCI Yeast Anticancer Drug Screen. Data for the sgs1 mgt1 strain (AID 161);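 further: 0% = growth of cultures given vehicle only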; conditions: S. cerevisiae sgs1 mgt1 strain, at 50.0 µM, stronger effect = higher value
Procedure, shortened: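 Yeast cells carrying a defined DNA-repair defect were exposed to test compounds. Growth inhibition was measured relative to vehicle-treated controls.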

[4] = NCI Yeast Anticancer Drug Screen. Data for the cln2 rad14 strain (AID 165);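 further: 0% = growth equal to vehicle treated cultures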; conditions: S. cerevisiae cln2 rad14 strain, at 50.0 µM, stronger effect = higher value
Procedure, shortened: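 Yeast strain cln2 rad14, bearing defects in cell cycle control and DNA repair, serves as the test system; values reflect growth inhibition compared with vehicle.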

[5] = NCI Yeast Anticancer Drug Screen. Data for the bub3 strain (AID 167); conditions: S. cerevisiae bub3 mutant strain, at 50.0 µM, stronger effect = higher value
Procedure, shortened: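 Compounds were applied to a genetically altered yeast strain carrying a cell-cycle control defect. Growth inhibition was scored against vehicle-treated controls.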

[6] = NCI Yeast Anticancer Drug Screen. Data for the mlh1 rad18 strain (AID 175); conditions: S. cerevisiae mlh1 rad18 strain growth inhibition; at 50.0 µM; stronger effect = higher value
Procedure, shortened: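 Steps: expose repair-defective yeast to compound; measure growth; express inhibition against vehicle-treated controls.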

Measured: growth inhibition

CCCCn1cnc2ccc(N)cc2c1=O
inactive: [1] -1.7% | [2] 1.85% | [3] 15.3% | [4] -1.7% | [5] 16.2% | [6] 2%

COc1cccc(C(=O)O)c1Cc1cccc2ccccc12
inactive: [1] 1.25% | [2] -6.7% | [3] 10.3% | [4] 27.2% | [5] -0.4% | [6] 25.1%

O=C(CN1CCOCC1)Nc1cccc(Cl)c1
inactive: [1] 0.5% | [2] -20.1% | [3] -2.6% | [4] -14.8% | [5] 58.3% | [6] -29.1%

O=C(O)Cc1ccc(I)cc1
inactive: [1] 58% | [2] -1.2% | [3] 26.9% | [4] -54% | [5] 34.2% | [6] 25.3%

CCOC(=O)Cc1cccnc1
inactive: [1] -27.6% | [2] -40% | [3] -14.1% | [4] 16.5% | [5] -12.2% | [6] -3.4%

Cc1ccc(OC/C=C/CS(=O)(=O)c2ccc(C)cc2)cc1
inactive: [1] -11.6% | [2] 10.3% | [3] 5.65% | [4] -23.2% | [5] -12.7% | [6] -28.6%

CC(C)(C)OC(=O)NC(CS(=O)(=O)O)C(=O)O (stereo unspecified)
inactive: [1] -39.1% | [2] -11.4% | [3] -2.4% | [4] 13.4% | [5] 13% | [6] -15.3%

CCCCC(O)C(=O)NCCC(=O)c1ccccc1 (stereo unspecified)
inactive: [1] -7.1% | [2] 5.95% | [3] 3.45% | [4] 22.9% | [5] 14.1% | [6] 20.4%

CCOc1ccccc1/C=N/NS(=O)(=O)c1ccc([N+](=O)[O-])cc1
inactive: [1] -19.2% | [2] -23.1% | [3] 2.55% | [4] -18.6% | [5] 12.9% | [6] -14.2%

O=C(c1cc([N+](=O)[O-])cc([N+](=O)[O-])c1)N1CCCC1
inactive: [1] -45.8% | [2] -20.7% | [3] -2.75% | [4] -25.1% | [5] 16.4% | [6] 9.2%

Cc1cccc(C(=O)c2ccccc2)c1C(=O)O
inactive: [1] 10.7% | [2] 2.45% | [3] 4.55% | [4] 2.45% | [5] -9.25% | [6] 2.15%

CC1CCCCN1Cc1ccccc1COC(=O)c1cccc(Br)c1 (stereo unspecified)
inactive: [1] 32.5% | [2] -1.65% | [3] 43.3% | [4] -16.9% | [5] 16.1% | [6] 2.4%

COc1ccc(N=Cc2ccc(OC(=O)c3ccccc3)c(OC)c2)cc1
inactive: [1] 2.15% | [2] 0.5% | [3] 0.55% | [4] -0.8% | [5] 13.3% | [6] -23.5%

CC(=O)C1CCC(C)(O)CC1=O (stereo unspecified)
inactive: [1] -0.6% | [2] -18% | [3] -14.5% | [4] -9.35% | [5] -8.4% | [6] -3.65%

O=C(C(Cl)=C(N1CCOCC1)N1CCOCC1)C(Cl)Cl
inactive: [1] -37.9% | [2] -18.4% | [3] -57.5% | [4] -15.8% | [5] -32.9% | [6] -34.6%

NC(=O)CC1CCCCC1
inactive: [1] 8.3% | [2] -9% | [3] -7.05% | [4] 7.35% | [5] 17.2% | [6] -8.55%

COC(=O)CCSCC(N)C(=O)O (stereo unspecified)
inactive: [1] 1.3% | [2] -2.95% | [3] -13.3% | [4] -39.5% | [5] -0.95% | [6] -18.4%

CC1=NN(C(=O)CC(=O)Nc2cccc(Cl)c2)C(=O)C1N=Nc1ccc(S(=O)(=O)c2ccc(N=NC3C(=O)N(C(=O)CC(=O)Nc4cccc(Cl)c4)N=C3C)cc2)cc1 (stereo unspecified)
inactive: [1] 36.5% | [2] 15.2% | [3] 23.4% | [4] -1.9% | [5] -25.4% | [6] 22.4%

CCCCCCCC[N+]1([O-])CC[N+](C)([O-])CC1 (stereo unspecified)
inactive: [1] 3.9% | [2] 4.1% | [3] -2.25% | [4] -21.5% | [5] -8.3% | [6] 2.55%

Cc1nc(C(F)(F)F)cc(=O)[nH]1
inactive: [1] 7.4% | [2] -3.6% | [3] 15.7% | [4] -1.25% | [5] -5.4% | [6] 51%

CC1(CC2(C)SCCCS2)SCCCS1
inactive: [1] -1.1% | [2] -7.55% | [3] 10.7% | [4] -2.35% | [5] -5.8% | [6] 7.8%
